# An excerpt weighted towards active compounds, which were near 5.3% of everything screened.
# Tau fibril ThT = tau fibrillization inhibition (ThT binding); Potency, µM (highest dose often 57.4 µM), for the others: at the highest dose activity, negative = inhibition, usual class: inhibitors; recombinant tau K18 P301L, heparin-induced fibrillization, ThT fluorescence; P10636; actives 2.1% (n = 270,000); further: potency means the concentration at half of the fitted maximal effect; nearly all actives have a fitted effect of over 55% in size
# Target sequence (P10636 561-689 P618L limits assumed): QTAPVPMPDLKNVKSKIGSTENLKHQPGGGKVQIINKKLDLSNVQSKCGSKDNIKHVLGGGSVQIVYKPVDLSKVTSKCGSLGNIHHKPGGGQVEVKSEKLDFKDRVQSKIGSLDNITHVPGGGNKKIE
#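 Using a mix of unlabeled (15 uM) and Alexa 594-labeled (0.24 uM) tau K18 P301L, heparin-triggered fibrillization over 6 hr at 37 C was scored by ThT fluorescence.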
# JMJD2E inh = JMJD2E (human) inhibition; JMJD2E catalytic domain, FDH-coupled NADH fluorescence (FDH is formaldehyde dehydrogenase); actives 1.6% (n = 230,000); Potency, µM (doses to about 57.1 µM), inactives show at the top dose activity change, negative = inhibition, usual class: inhibitors; B2RXH2; active means well fitted inhibition curve with a large enough effect, not every such curve was filed as active; inconclusive means small, poorly fitted or top-dose-only effect, or another doubt; inactive means no such curve, though single readings can be large or run the other way;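 further: potency means the concentration at half of the fitted maximal effect; 0% = wells with enzyme and -100% = buffer wells without enzyme; nearly all actives have a fitted effect of over 50% in size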
# Target sequence (B2RXH2 1-337 limits assumed): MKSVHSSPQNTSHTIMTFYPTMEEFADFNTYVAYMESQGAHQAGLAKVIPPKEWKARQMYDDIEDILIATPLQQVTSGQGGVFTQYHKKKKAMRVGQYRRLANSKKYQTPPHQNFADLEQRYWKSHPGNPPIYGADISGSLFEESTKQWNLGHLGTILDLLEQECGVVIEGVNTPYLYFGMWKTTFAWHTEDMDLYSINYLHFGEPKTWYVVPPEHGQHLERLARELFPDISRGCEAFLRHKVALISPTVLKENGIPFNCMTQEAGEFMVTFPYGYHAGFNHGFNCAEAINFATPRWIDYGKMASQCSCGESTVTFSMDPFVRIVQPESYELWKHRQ
# Tau fluor counter = counter-screen for tau fibril formation inhibitors. actives 0.93% (n = 280,000). AID 1463. tau K18 P301L (four-repeat tau fragment) Alexa594 fluorescence, heparin fibrillization. Potency, µM (series often up to 57.7 µM), for the others: top-dose activity change, negative = decrease; further: potency means the concentration at half of the fitted maximal effect; nearly all actives have a fitted effect of over 55% in size
#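 Human K18 P301L tau (15 uM unlabeled plus 0.24 uM Alexa 594-labeled, final) in 100 mM sodium acetate pH 7 was mixed with compound and 20 uM heparin and incubated 6 hr at 37 C.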
# Tau fibril FP = blocks human tau fibril formation measured by polarization. K18 P301L tau heparin fibrillization, Alexa594 FP, 6 h. Potency, µM (top dose mostly 57.7 µM), without a hit: at the highest dose activity, negative = inhibition, usual class: inhibitors. actives 0.39% (n = 280,000). AID 1468; further: potency means the concentration at half of the fitted maximal effect; nearly all actives have a fitted effect of over 55% in size
#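 Read-out: fluorescence polarization of Alexa 594-labeled tau (0.24 uM), 555 nm excitation, 632 nm emission. Mixtures held 15 uM unlabeled K18 P301L, compound and 20 uM heparin, pH 7 acetate buffer, incubated 6 hr at 37 C.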
# Coupling enz = counter-screen for Giardia aldolase inhibitors: coupling enzyme system; coupling enzyme system counterscreen, AmpLite Red fluorescence; activity change, negative = inhibition, % at 58.2 µM, hits read low; actives 0.67% (n = 290,000); in the data active means activity change below about -30%
#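 Activity here indicates interference with the coupling reaction, not aldolase inhibition. Compounds at 57.5 uM final met coupling enzymes for 10 min at RT; substrate and AmpLite Red detection followed, with a 525/598 nm fluorescence read after 20 min.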
# Sfp inh = inhibitors of Bacillus subtilis Sfp phosphopantetheinyl transferase; actives 3.5% (n = 310,000); Potency, µM, inactives show largest response in the series, negative = inhibition, most hits filed as inhibitors; AID 1490; Biochemical Sfp PPTase activity, qHTS;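 further: the enzyme is Sfp with the accession as filed and its product quenches rhodamine fluorescence; potency means the concentration at half of the fitted maximal effect; 0% = enzyme reaction without inhibitor and -100% = no enzyme wells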
#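 Buffer: 50 mM Hepes-Na pH 7.6, 10 mM MgCl2, 0.01% Nonidet P-40, 0.01% BSA. Enzyme 15 nM, pre-exposed to compound 15 min; substrates then added and fluorescence change tracked over 30 min.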
# The depositor's hits bear a star; u = inconclusive; x = no result given; [ ] = another dose, or the depositor's remark. Unless noted, the call rests on the fitted dose curve; in most records, active means well fitted curve in the direction sought with a large enough effect; inconclusive means small, poorly fitted or top-dose-only effect, or another doubt; inactive means no such curve, though single readings can be large; an effect the other way counts as inactive or inconclusive. Unless noted, on the % scale 0 is the no-effect control and ±100 the full control effect.
SMILES,Tau fibril ThT,JMJD2E inh,Tau fluor counter,Tau fibril FP,Coupling enz,Sfp inh
CCn1c(CN2CCCCC2)nc2cc(NC(=O)c3ccc([N+](=O)[O-])cc3)ccc21,-20%,x,-24%,4%,x,x
NC(N)=NCCC[C@H](NC(=O)[C@H](Cc1ccccc1)NC(=O)[C@@H]1CCCN1C(=O)[C@H](CO)NC(=O)[C@H](Cc1ccccc1)NC(=O)CNC(=O)[C@@H]1CCCN1C(=O)[C@@H]1CCCN1C(=O)[C@@H](N)CCCN=C(N)N)C(=O)O,x,x,x,x,2,5%
Oc1c(Cl)cc(Cl)cc1/C=N/NC(=S)NC1CC2C=CC1C2 (stereo not given),u,u,28µM*[quencher],7%,6,13%
COc1cc(O)cc(/C=C/c2ccccc2)c1,-8%,u,u,u,0,-26%
COC(=O)c1sc2cccc(F)c2c1S(=O)(=O)Nc1ccc(N(C)C)cc1,u,x,u,3%,x,x
CC(C)c1ccccc1NC(=O)C1C2C=CC(C2)C1C(=O)O (stereo not given),x,x,x,x,0,u
C/C(=N\NC(=O)CNc1cccc2ccccc12)c1ccccc1,1%,u,-10%,9%,-1,17%
O=C(CNC(=O)c1ccc([N+](=O)[O-])cc1)c1ccccc1,-15%,4%,-3%,1%,0,23%
O=C1CCCCC/C1=N/Nc1ccc(OCc2ccccc2)cc1,11µM*,5%,u,4%,2,-9%
CNc1nc(N/N=C/c2ccc([N+](=O)[O-])cc2)nc(Nc2ccccc2)n1,4µM*,-7%,16µM*[quencher],-7%,-1,2%
COc1ccccc1NS(=O)(=O)c1ccc(O)c(NC(=S)NCC2CCCO2)c1 (stereo not given),-10%,-10%,-13%,1%,3,25µM*
O=C(NCc1cccs1)c1ccc(Cn2c(SCc3cccc(F)c3)nc3cccnc32)cc1,5%,x,-24%,-1%,x,x
O=C(N/N=C/c1ccc([N+](=O)[O-])o1)c1sc2ccccc2c1Cl,3.5µM*,-13%,u,-4%,1,5%
CN1CCN(C(=S)NC(=O)c2ccco2)CC1,10%,21%,4%,3%,0,56µM*
CC(=O)Nc1ccc(NC(=O)c2ccc(NS(=O)(=O)c3cc(C(C)(C)C)cc(C)c3C)cc2)cc1,10%,u,u,u,3,21%
Cc1ccc(CSc2nnc3c(n2)OC2(Nc4ccccc4-3)C(=O)Nc3ccc(F)cc32)cc1 (stereo not given),28µM*,u,u,u,-13,-16%
CCC(C(=O)O)N1C(=O)/C(=C/C(C)=C/c2ccccc2)SC1=S (stereo not given),18µM*,-10%,-22%,-12%,20,u
COC(=O)NC(/C=C/c1ccccc1)C(C(C)=O)C(=O)OC (stereo not given),-5%,-7%,-3%,4%,0,-17%
C/C(=N\NC(=O)c1cc2ccccc2cc1O)c1ccccn1,x,x,x,x,x,13%
C=CCC(C)(O)CCc1ccccc1 (stereo not given),0%,-2%,1%,2%,2,14%
Cc1nc2ncccn2c1-c1csc(Nc2ccccc2)n1,u,u,u,4%,-1,56µM*
COC(=O)c1c(NC(=O)CCCOc2ccccc2C)sc2c1CCC(C)C2 (stereo not given),u,x,-16%,-9%,x,x
CCC1(C)Cc2nc3sc(C(=O)O)c(N)c3cc2CO1 (stereo not given),-18%,u,-11%,-1%,-8,28µM*
Cc1ccc(Cc2nc3ccccc3nc2SCC(=O)NCc2ccccc2Cl)cc1,8%,x,-2%,-8%,x,x
CCOC(=O)c1c(N)sc2c1CCS(=O)(=O)C2,u,1%,-15%,-15%,1,56µM*
C=CC[n+]1c(/C=C2\C=Cc3cc(C)ccc3N2CC)ccc2ccccc21,3.5µM*,u,14µM*[fluorescent],-2%,2,-13%
NC(CO)(CO)CO,-5%,x,-3%,-3%,3,-4%
COc1ccccc1N1CCN(C(=O)CCS(=O)(=O)c2cc(Br)cc3c2N(C(=O)C2CC2)CC3)CC1,-12%,x,-10%,-5%,x,x
Cc1cccc(OCC(=O)Nc2nc3ccc([N+](=O)[O-])cc3s2)c1,2µM*,2%,u,-10%,5,-15%
